Results filed as inconclusive are left out. A call without a number means that no potency is given here. Activity calls are given as the source filed them. The call rests on the fitted dose curve; in most records, active means well fitted inhibition curve with a large enough effect in the signal ratio in the repeat runs, with a control signal flat; inconclusive means weak or mixed curves, or effect the other way; inactive means flat fitted curve, though single readings scatter; the % refers to the signal ratio.
Target: D(2) dopamine receptor (Homo sapiens) (UniProt P14416)
Sequence (P14416 whole entry, looked up): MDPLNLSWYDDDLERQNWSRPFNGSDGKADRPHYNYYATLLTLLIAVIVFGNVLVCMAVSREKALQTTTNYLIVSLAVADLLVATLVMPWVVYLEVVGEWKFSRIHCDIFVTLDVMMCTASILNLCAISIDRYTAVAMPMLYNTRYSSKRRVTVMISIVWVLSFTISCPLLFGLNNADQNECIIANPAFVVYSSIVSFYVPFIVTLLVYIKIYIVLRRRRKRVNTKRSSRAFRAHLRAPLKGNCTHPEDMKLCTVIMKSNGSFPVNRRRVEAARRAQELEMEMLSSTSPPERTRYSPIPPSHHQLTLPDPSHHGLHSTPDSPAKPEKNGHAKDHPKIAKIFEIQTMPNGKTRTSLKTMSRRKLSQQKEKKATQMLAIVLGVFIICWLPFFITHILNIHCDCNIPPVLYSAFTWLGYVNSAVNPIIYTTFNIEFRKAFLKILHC
Assay: Dopamine D2 receptor (DRD2) small molecule antagonists, cell-based qHTS assay (AID 1963595)
Conditions: HEK293-DRD2 cAMP HTRF antagonist mode; series mostly up to 92.4 µM
Text: National Center for Advancing Translational Sciences [NCATS]
Division of Preclinical Innovation [DPI]
U.S. Environmental Protection Agency [EPA]
National Institutes of Environmental Health Sciences [NIEHS]
National Toxicology Program [NTP]
U.S. Food and Drug Administration [FDA]
DRD2 is the D2 subtype of the dopamine receptor, which is coupled to Gi subtype of G protein-coupled receptor. This G protein-coupled receptor inhibits adenylyl cyclase activity. The DRD2-HEK293 cell line stably expressing D2 dopamine receptor can be used for screening agonists and antagonists of interactions between D2 and its ligands. The Hek293-DRD2 cAMP assay is based on HTRF technology. It measures changes of cAMP accumulation in response to Gi coupled GPCR activation or inhibition.
Tox21 Assay Protocol Summary:
DRD2-Hek293 cells were dispensed at 600 cells/3uL/well in 1536-well white plates using a Multidrop Dispenser. After the assay plates were incubated at a 37 C/5% CO2 incubator for 24 h, 1 uL of Ro20-1724 at final concentration of 0.1 mM was transferred to the assay plate by a Flying Reagent Dispenser. Following Ro20-1724 addition, 23 nL of compound dissolved in DMSO, positive controls or DMSO only was added to the assay plates via Wako pintool station. The assay plates were incubated at room temperature for 10 min. Next, 1 uL of mixture of NKH477 (final concentration at 200 nM) and quinpirole (final concentration at 12 nM) was added into the plates. After the assay plates were incubated at room temperature for an additional 30 min, 2.5 ul/well of cAMP-d2 and 2.5 ul/well of anti-cAMP-cryptate were added respectively into the assay plates using a Flying Reagent Dispenser. The plates were incubated at room temperature for 1 h. The fluorescence intensity in the plates was measured at 340 nm excitation and 665 & 620 nm emission by an Envision plate reader.
Potency means the concentration at half of the fitted maximal effect.

SMILES | Potency
CCCCOC(=O)c1ccc(O)cc1 | inactive
CC(=O)/C=C/C1=C(C)CCCC1(C)C | inactive
C=CC(=O)NC(C)(C)CS(=O)(=O)O | inactive
S=c1nc[nH]c2nc[nH]c12 | inactive
CCC(=O)/C=C/C1C(C)=CCCC1(C)C (stereo not given) | inactive
O=c1ccc2ccccc2o1 | inactive
O=c1[nH]nnc2ccccc12 | inactive
Nc1ccccc1[N+](=O)[O-] | inactive
C=CCOC(=O)CC(C)C | inactive
C[C@]12C=CC(=O)C=C1CC[C@H]1[C@@H]3C[C@@H](O)[C@](O)(C(=O)CO)[C@@]3(C)C[C@H](O)[C@@]12F | inactive
CC1Cc2ccccc2N1NC(=O)c1ccc(Cl)c(S(N)(=O)=O)c1 (stereo not given) | inactive
O=C(c1ccccc1)C(O)c1ccccc1 (stereo not given) | inactive
COc1cc(NC(=O)CC(C)=O)c(OC)cc1Cl | inactive
CC(O)CO (stereo not given) | inactive
CC(=O)OCC(=O)[C@@]12N=C(C)O[C@@H]1C[C@H]1[C@@H]3CCC4=CC(=O)C=C[C@]4(C)[C@H]3[C@@H](O)C[C@@]12C | inactive
COC(=O)CC(=O)OC | inactive
CC(=O)OC(C)C | inactive
CN(C)c1ccc(C(=C2C=CC(=[N+](C)C)C=C2)c2ccccc2)cc1 | 16.8 µM (active)
O=C(O)C1=NN(c2ccc(S(=O)(=O)O)cc2)C(=O)C1 | inactive
Nc1ccn([C@H]2CC[C@@H](CO)O2)c(=O)n1 | inactive

SMILES | Potency
C=C(C)C(=O)OCCC[Si](OC)(OC)OC | inactive
Cc1ccnc2c1NC(=O)c1cccnc1N2C1CC1 | inactive
CC1(C)OC(=O)NC1=O | inactive
O=C(c1ccccc1)c1ccc(O)c(O)c1O | inactive
CCO[Si](CCCN)(OCC)OCC | inactive
CCNC(=S)NCC | inactive
CCCCNS(=O)(=O)c1ccccc1 | inactive
O=C(O)Cc1ccccc1Nc1c(Cl)cccc1Cl | inactive
Cn1c([N+](=O)[O-])cnc1COC(N)=O | inactive
O=[N+]([O-])C(CO)(CO)CO | inactive
O=c1cc[nH]c(=O)[nH]1 | inactive
COC(C)COC(C)COC(C)CO (stereo not given) | inactive
Cc1ccc2c(c1)C(=O)OC2=O | inactive
O=C(O)c1cccnc1 | inactive
CCCCCCCCCCN | inactive
CCCOC(=O)c1ccccc1 | inactive
CC(=O)Oc1ccccc1C(=O)O | inactive
COC(=O)[C@H]1[C@H]2C[C@@H]3c4[nH]c5cc(OC)ccc5c4CCN3C[C@H]2C[C@@H](OC(=O)c2cc(OC)c(OC)c(OC)c2)[C@@H]1OC | inactive
CCCCCCc1ccc(O)cc1O | inactive
CN1C(C(=O)Nc2ccccn2)=C(O)c2ccccc2S1(=O)=O | inactive

Source: PubChem BioAssay (Tox21)
